# High-throughput results as filed in PubChem.
# Sampled rows, rich in hits. Any-hit rate of the full collection: about 1.9%.
# PABP FP inh = blocks human PABP binding to poly(A) RNA | P11940 | fluorescence polarization | inhibition, % at 35 µM | 290,000 compounds, 1% hits;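 further: calls also rest on retests at 20 µM and on dose response follow-up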
# Target sequence (P11940 whole entry, looked up): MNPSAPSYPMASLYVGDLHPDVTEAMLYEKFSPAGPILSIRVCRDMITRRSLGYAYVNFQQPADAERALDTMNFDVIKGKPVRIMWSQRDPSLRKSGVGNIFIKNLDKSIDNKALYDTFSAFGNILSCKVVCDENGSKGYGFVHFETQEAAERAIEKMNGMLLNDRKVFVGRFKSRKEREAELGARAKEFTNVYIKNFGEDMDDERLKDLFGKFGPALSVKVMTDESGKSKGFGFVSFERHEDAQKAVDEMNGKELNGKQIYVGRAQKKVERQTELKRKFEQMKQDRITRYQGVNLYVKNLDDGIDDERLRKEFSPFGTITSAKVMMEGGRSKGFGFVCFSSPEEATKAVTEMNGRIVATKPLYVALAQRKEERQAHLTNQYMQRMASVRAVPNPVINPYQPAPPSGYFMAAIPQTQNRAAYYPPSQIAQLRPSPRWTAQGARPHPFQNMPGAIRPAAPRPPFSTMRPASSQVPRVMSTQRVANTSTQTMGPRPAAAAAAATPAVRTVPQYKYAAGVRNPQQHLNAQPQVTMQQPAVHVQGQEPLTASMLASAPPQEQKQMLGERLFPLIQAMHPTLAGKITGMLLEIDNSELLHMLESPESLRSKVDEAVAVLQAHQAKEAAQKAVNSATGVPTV
# eIF4H FP inh = inhibitors of RNA binding by human eIF4H; Q15056; eIF4H fluorescence polarization binding assay; inhibition, % at 35 µM; 290,000 compounds, 0.94% hits;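 further: calls also rest on retests at 20 µM and on dose response follow-up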
# MLLE-PAM2 inh = inhibitors of microRNA-mediated deadenylation, human PABP1 MLLE binding; P11940; GST-MLLE / FITC-PAM2 fluorescence polarization; inhibition, % at 20 µM; 360,000 compounds, 0.36% hits; in the data active means inhibition above about 35%, passing the limit was not always enough
# GRK2 aptamer HTS = human GRK2 inhibition via aptamer displacement; bead flow cytometry, FAM-aptamer displacement from GRK2; inhibition of aptamer binding, % at 10 µM; P25098; 330,000 compounds, 0.59% hits;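 active means inhibition of aptamer binding above 40%, roughly 3 SD of noise, on plates passing a quality check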;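 further: median bead fluorescence of bound FAM aptamer so fluorescent compounds give negative values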
# PERK inh = blocks human PERK kinase; CHO PERK-DD fusion, SEAP luminescence translation reporter; AID 1416; inhibition, % at 5.6 µM; Q9NZJ5; 220,000 compounds, 0.17% hits;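 active means inhibition above the mean inhibition of all tested compounds plus 3 SD, set separately per screening campaign, cut at about 2.9% in these data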;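 further: PERK kinase domain activated by AP20187 dimerizer at 100 nM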
# Numbers stand for hits; 0 = inactive; ? = inconclusive; - = no result given. Unless noted, how the calls were made is not given here.
SMILES,PABP FP inh,eIF4H FP inh,MLLE-PAM2 inh,GRK2 aptamer HTS,PERK inh
CC(C)=CCc1c(O)cc2oc3c(CC=C(C)C)c(O)c(O)c(CC=C(C)C)c3c(=O)c2c1O,0,57.8,0,0,-
CCOc1ccc(Cc2nnc(SCC(=O)c3ccc(OC)cc3)o2)cc1,0,0,0,0,0
O=C(NC(=S)NC12CC3CC(CC(C3)C1)C2)c1ccc(F)cc1,-,-,0,0,-
O=C(N/N=C/c1ccc([N+](=O)[O-])o1)c1cc(-c2ccncc2)nc2ccccc12,20.4,67.5,0,0,0
COc1ccc(CCC(C)NCc2cccc(Br)c2)cc1 (stereo not given),0,0,0,0,-
Nc1nnnn1/N=C/c1cc(Cl)cc(Cl)c1O,?,?,0,0,-
CCN(CCNC(=O)c1ccc(C#N)cc1)c1cccc(C)c1,0,0,0,0,-
CNC(=S)NN=C(C)CCCC(C)=NNC(=S)NC,-,-,0,-,-
Nc1cccc(C(=O)N/N=C/c2ccsc2)c1,5.5,84.3,0,0,0
CC(C)=CCc1cc(-c2oc3cc(O)cc(O)c3c(=O)c2O)ccc1O,-,-,0,0,-
Cc1cccc(NC(=S)NC(=O)Cc2ccccc2)c1C,0,0,0,0,-
Cc1ccc(-n2nc3c(=O)n(CCCC(=O)NC4CCC(C)CC4)nc(C)c3c2C)cc1 (stereo not given),0,0,0,0,-
C[n+]1ccccc1/C=C/c1ccc([N+](=O)[O-])cc1,0,0,0,0,-
COc1ccccc1NS(=O)(=O)c1ccc(C)c(NC(=O)c2c(C)noc2C)c1,-,-,0,0,-
CCCCC1(Br)C(=O)N(c2ccccc2)N(c2ccccc2)C1=O,-,-,0,0,-
CCN(CC)c1ccc(NC(=O)CSc2ccsc2[N+](=O)[O-])c(C)c1,12,?,0,0,0
COc1cccc(-c2nc(CSCC(=O)NCC3CCCO3)c(C)o2)c1 (stereo not given),0,0,45.6,0,0
Nc1nc(-c2ccco2)cs1,66,79,0,0,0
CC1=C(C(=O)O)N2C(=O)C(NC(=O)c3ccccc3Cl)C2SC1 (stereo not given),0,0,0,0,-
O=C(O)c1cccc(-n2cccc2/C=C2\SC(=O)N(Cc3ccccc3F)C2=O)c1,0,0,0,45,0
C[C@@H](NC(=O)c1[nH]cnc1C(=O)Nc1ccccc1)c1ccccc1,-,-,0,0,-
Cc1c(C)c2ccc(OCC(=O)Nc3nccs3)cc2oc1=O,-,-,0,0,-
C[n+]1ccccc1/C=C/c1ccc(C#N)cc1,92.6,0,0,0,-
Cc1cc(C=O)c(C)n1-c1cccc(C(=O)O)c1,0,80,0,0,0
C=CCN1C(=O)C2(NNc3ccccc3O2)c2ccccc21 (stereo not given),125.4,100.9,0,0,0
SMILES,PABP FP inh,eIF4H FP inh,MLLE-PAM2 inh,GRK2 aptamer HTS,PERK inh
COc1ccc(NC(=O)/C(C#N)=C\c2ccc(Br)o2)cc1,49.3,80.1,0,0,0
CCC(c1nnnn1Cc1ccc(OC)cc1)N(CCCO)Cc1cc2cc3c(cc2[nH]c1=O)OCO3 (stereo not given),0,0,0,0,0
COc1ccc(-c2coc3cc(O)cc(O)c3c2=O)cc1OC,0,0,0,0,0
CCN(CC)C(=O)[C@H]1CC(CC(=O)NCC23CC4CC(CC(C4)C2)C3)C(=O)N2CCc3c([nH]c4ccc(OC)cc34)[C@]12C (stereo not given in full),-,-,0,44.0,-
CC1=NN(c2ccccc2)C(=O)C1C(=S)SC1CC(=O)NC1=O (stereo not given),-,-,49,-,-
Cc1cc(C(=O)Nc2sccc2C#N)c2ccccc2n1,22.0,0,0,0,-
Cc1cc(/C=C2/C(=N)N3C(c4ccccc4)=CSC3=NC2=O)c(C)n1-c1ccccc1,24.8,89.7,0,0,0
Cc1cc(Br)ccc1NC(=O)CN(C)C(=O)c1ccc(-n2cncn2)c([N+](=O)[O-])c1,-,-,0,0,-
CCN(CC)S(=O)(=O)c1cc(NC(=O)Cn2ncc(Cl)c(Cl)c2=O)ccc1C,14.1,0,0,0,0
CCCCN(C(=O)c1cc(S(=O)(=O)N2CCCCC2)ccc1Cl)c1c(N)n(CC(C)C)c(=O)[nH]c1=O,-,-,0,-,-
O=c1[nH]c2cc3c(cc2cc1CN(CCCO)Cc1nnnn1Cc1ccc(F)cc1)OCO3,0,0,45.9,0,0
O=[N+]([O-])c1ccc(S(=O)(=O)Nc2ccc3c(c2)OCCO3)cc1,0,0,41,0,-
O=C(Nc1cccs1)Nc1c(F)cc(F)cc1Br,0,0,0,0,0
Cc1ccc(C2Nc3ccccc3NC3=C2C(=O)CC(C)(C)C3)c(O)c1 (stereo not given),0,?,0,0,-
O=C(Nc1ccc(-c2nc3ccccc3s2)cc1)C1=COCCO1,0,0,0,48.0,0
Cc1cccn2c(=O)c(C=O)c(N3CCN(c4ccc(F)cc4)CC3)nc12,36.1,96.1,0,0,0
Cc1ncc(C[n+]2csc(CCOC(=O)CC3C4CC5CC(C4)CC3C5)c2C)c(N)n1 (stereo not given),50.8,0,0,0,0
CCN(CCCNC(=O)C1CCN(S(=O)(=O)CC)CC1)c1cccc(C)c1,27.7,90.2,0,0,0
CC1=NN(C(=O)c2ccccc2-n2cccc2)C(O)(C(F)(F)F)C1 (stereo not given),13,54,0,0,0
CCOC(=O)CCc1cnccc1-c1cccc(OC)c1O,-,-,0,0,-
CC(=O)Nc1ccc(/C(C)=N/Nc2nc(Nc3cccc4ccccc34)nc(N3CCOCC3)n2)cc1,0,0,0,0,0
OC[C@@H]1CN(CCN2CCOCC2)C[C@H](n2cnc3c(NCc4ccc(F)cc4)ncnc32)O1,-,-,0,-,-
COc1ccc(NC(=O)c2cc3c(s2)CCC3)cc1S(=O)(=O)N1CCOCC1,0,100.2,0,0,0
Cc1cc2c(c(=O)o1)C(Cc1ccccc1)C(C#N)=C(N)O2 (stereo not given),59.1,69.8,0,0,0
CCc1nc2sc3ccccc3c(=O)c2c(=O)n1Cc1ccco1,67.6,69.3,0,0,0
SMILES,PABP FP inh,eIF4H FP inh,MLLE-PAM2 inh,GRK2 aptamer HTS,PERK inh
Cc1ccc2cc(C)c3nnc(SCC(=O)c4cccs4)n3c2c1C,6.4,96,0,0,0
Nc1ccc(C(=O)C(=O)c2ccccc2)cc1,-,-,0,0,-
COc1ccc(NC(=O)Cn2nnc(C(=O)NCc3ccc4c(c3)OCO4)c2N)c(OC)c1,0,0,0,0,-
COCCN(Cc1ccc(C)cc1)C(=O)[C@H]1O[C@@H](n2cnc3c(N)ncnc32)[C@H](O)[C@@H]1O,-,-,0,-,-
O=C(Nc1cccc(S(=O)(=O)NC2=NCCCCC2)c1)c1ccc(Cl)cc1,-,-,0,-,-
CCOC(=O)c1c(C)noc1-c1ccc(Br)o1,0,0,0,0,4.6
COCCN(C(=O)COC(=O)c1cc2c(s1)CCC2)c1c(N)n(Cc2ccccc2)c(=O)[nH]c1=O,-,-,0,98.0,-
O=C(COC(=O)c1ccc(F)c(S(=O)(=O)N2CCOCC2)c1)NCc1ccccc1,-,-,0,0,-
Cc1ccccc1N=CC=C1OC(C)(C)C(C)(C)O1,0,0,0,54.0,0
